# Sampled rows, rich in hits. Any-hit rate of the full collection: about 0.76%.
# Rv3671c inh – inhibitors of M. tuberculosis serine protease Rv3671c. inhibition, % at 5.96 µM. actives 0.048% (n = 320,000); in the data active means inhibition above about 38%;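 further: extracellular domain of Rv3671c used as enzyme; 0% = enzyme with DMSO and 100% = no enzyme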
# Target sequence (P9WHR9 whole entry, looked up, the tested form may be a part): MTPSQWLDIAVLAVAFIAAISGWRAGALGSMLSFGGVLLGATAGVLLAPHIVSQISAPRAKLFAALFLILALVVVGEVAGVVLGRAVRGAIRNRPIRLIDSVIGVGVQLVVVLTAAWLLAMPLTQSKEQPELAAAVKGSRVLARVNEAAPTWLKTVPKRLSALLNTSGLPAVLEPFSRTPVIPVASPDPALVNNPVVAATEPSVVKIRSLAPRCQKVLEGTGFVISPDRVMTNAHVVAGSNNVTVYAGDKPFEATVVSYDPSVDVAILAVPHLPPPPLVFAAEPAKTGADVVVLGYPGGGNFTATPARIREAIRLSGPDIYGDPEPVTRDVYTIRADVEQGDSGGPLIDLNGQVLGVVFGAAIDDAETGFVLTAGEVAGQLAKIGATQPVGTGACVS
# PrP UTR inh – suppresses PrP 5' UTR mRNA reporter expression; cell-based PrP 5' UTR mRNA reporter, plate reader; inhibition, % (test concentration not listed); actives 0.35% (n = 340,000); in the data active means inhibition above about 52%; further: 0 = median of the neutral control wells
# Mtb UGM inh – blocks M. tuberculosis UGM enzyme | purified UGM, fluorescence polarization probe displacement | inhibition, % at 10 µM | actives 0.06% (n = 320,000) | AID 504406; in the data active means inhibition above about 10%, passing the limit was not always enough; inconclusive means no clear call, values can overlap the other calls
# Vc quorum ag – induces V. cholerae light production without autoinducers | actives 0.16% (n = 350,000) | V. cholerae BH1578 lux reporter, luminescence, 6 h | AID 588436 | activation, % at 18.7 µM; in the data active means activation mostly above about 9.7%, no sharp cut-off; inconclusive means no clear call, values can overlap the other calls; inactive means mostly below about 3.7%
# FadD28 FP inh – M. tuberculosis FadD28 bisubstrate binding inhibition | actives 0.22% (n = 360,000) | inhibition, % at 12.5 µM | FadD28 bisubstrate probe binding, fluorescence polarization; in the data active means inhibition above about 8.5%, passing the limit was not always enough; inconclusive means no clear call, values can overlap the other calls
# Mtb betalactam – beta-lactam sensitization of Mtb H37Rv; inhibition, % at 25 µM; actives 0.27% (n = 330,000); M. tuberculosis H37Rv growth with meropenem, percent inhibition; call rule not given here;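 further: growth measured after seven days incubation then overnight dye step; 0% = bacteria only wells and 100% = bacteria with antibiotic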
# PrP 5UTR single – prion 5' UTR mRNA inhibition, cherry-pick retest; shares compounds with PrP UTR inh; cell-based prion protein 5' UTR reporter, plate reader; inhibition, % at 2.5 µM; actives 48% (n = 1,100); AID 504592; in the data active means inhibition above about 54%; inconclusive means no clear call, values can overlap the other calls
# * marks the source's active call; other numbers are inactive results; i = inactive; u = inconclusive; x = not tested or not shown.
SMILES,Rv3671c inh,PrP UTR inh,Mtb UGM inh,Vc quorum ag,FadD28 FP inh,Mtb betalactam,PrP 5UTR single
COC(=O)Cc1c(O)ccn(Cc2ccc(OC)c(OC)c2)c1=O,0,63*,0,0,1,-2,-8
O=C(Nc1ccc(C(=O)N2CCOCC2)cc1)c1ccccc1[N+](=O)[O-],-1,-15,-1,0,-2,2,x
Cc1ccc(OCC(=O)c2cc(C)n(-c3ccccc3)c2C)c([N+](=O)[O-])n1,3,60*,-1,0,-4,9,58*
CCN(CC)c1nc(Oc2ccc(C(=O)OC)cc2)nc(N2CCOCC2)n1,-2,82*,3,-1,-3,6,-26
O=C(COC(=O)c1ccc[nH]c1=O)Nc1ccc(N2CCCCC2)cc1,3,62*,2,9,-4,-6,u
CCOC(=O)C1CCN(C(=O)c2cc3c(OC)c(OC)c(OC)cc3[nH]2)CC1,12,-2,1,-8,2,-3,x
Cc1cc(C(=O)COC(=O)c2cc(O)c3ccccc3c2O)c(C)n1CC1CCCO1 (stereo not drawn),x,-18,x,0,2,x,x
Cc1nc2ccccc2c(=O)n1-c1ccc(Cl)cc1[N+](=O)[O-],-2,80*,1,i,-4,0,-10
CC1=C(C(=O)Nc2ccc(CC(=O)NCc3ccc(OC(C)C)cc3)cc2)SCCO1,-9,72*,0,0,-3,0,87*
Cc1[nH]n(-c2ccccc2)c(=O)c1C(=O)c1cccc(F)c1,-9,62*,1,i,1,11,-21
O=C1NC2C(O)C(O)C(O)C(O)C2c2cc3c(c(O)c21)OCO3 (stereo not drawn),x,61*,x,1,-1,x,83*
Cc1ccc2c(c1)CC1(CN2C)C(=O)OC2(CCCCC2)OC1=O,-10,-26,1,17*,-2,-3,x
COc1ccc(C(Nc2ccccn2)c2oc(CO)cc(=O)c2O)cc1 (stereo not drawn),8,62*,2,0,-1,0,-37
Cc1nnc(SCC(=O)NCc2cccs2)n1-c1ccccc1,6,-8,0,i,-1,-4,x
CCOc1ccc(CN(C)C(=O)CCNC(=O)c2ccco2)cc1,-5,3,-3,0,1,0,x
COc1cccc(/C=N/n2c(C3CCCCC3)n[nH]c2=S)c1OC,1,-15,0,i,0,u,x
COc1ccc2cc(C#N)c(SCC(=O)N3CC(=O)Nc4ccccc43)nc2c1,-17,-27,4,0,-1,-3,x
COc1ccc(NC(=O)c2ccccc2-c2ccccc2C(=O)O)cc1,-3,-9,1,-1,-2,45,x
Cc1cccc(C(=O)N(Cc2ccco2)c2c(N)n(Cc3ccccc3)c(=O)[nH]c2=O)c1,-2,90*,-2,i,-2,3,-46
O=C(COC(=O)/C=C/c1ccc(Cl)cc1Cl)Nc1cc(C(F)(F)F)ccc1N1CCOCC1,-9,6,1,0,-1,8,x
CC(=O)OC1CC(OC2C(O)CC(OC3C(O)CC(OC4CCC5(C)C(CCC6C5CCC5(C)C(C7=CC(=O)OC7)C(O)CC65O)C4)OC3C)OC2C)OC(C)C1OC1OC(CO)C(O)C(O)C1O (stereo not drawn),x,94*,x,i,0,x,68*
COc1cc(C(=O)NCC(c2cccs2)N2CCOCC2)cc(OC)c1OC (stereo not drawn),-5,7,-2,i,1,-3,x
CCCc1ccc(C(=O)O/N=C(\N)c2ccccn2)cc1,-3,88*,0,i,-3,2,77*
CCOC(=O)c1c(SCCN2CCCC2)n(-c2ccccc2)c(=S)n(-c2ccccc2)c1=O,x,65*,x,i,-2,x,21
COc1ccc(C2=CC(=O)C[C@H](c3ccc4c(c3)OCO4)C2)cc1,-2,-25,-1,-3,-7,85,x
SMILES,Rv3671c inh,PrP UTR inh,Mtb UGM inh,Vc quorum ag,FadD28 FP inh,Mtb betalactam,PrP 5UTR single
Cc1ccc(C(=O)CN2C(=O)c3ccccc3S2(=O)=O)cc1,-3,65*,-2,-1,-3,-2,74*
CC(C)Oc1ccc(C(=O)Nc2nc3ccccc3[nH]2)cc1,2,61*,0,0,-3,96,62*
O=C(O)CSCC(=O)Nc1ccc(C2CCCCC2)cc1,-1,53*,-1,0,0,4,54*
COc1ccc(CCN2C(=O)c3ccccc3C2(O)c2ncc[nH]2)cc1OC (stereo not drawn),-12,-8,2,i,-3,6,x
CCOC(=O)C1CCCN(C(=O)c2cc(-c3ccco3)nc3ccccc23)C1 (stereo not drawn),-1,-16,x,i,x,2,x
Cc1nc2ccccc2n1CCC(=O)O,1,-16,0,-1,-2,-13,x
COc1cc(C(=O)N2CCN(c3ccccc3)CC2)c2ccccc2n1,x,75*,x,1,-1,x,88*
Cn1c(SCc2ccc(Br)cc2)nnc1-c1ccccn1,3,-24,-1,0,-4,5,x
O=C1c2ccccc2C(O)(c2ncc[nH]2)N1C1CCCCC1 (stereo not drawn),-3,69*,0,i,-2,1,-17
CC(C)(C)c1ccc(C(=O)N2CCC2(C)C(=O)Nc2ccc3nc[nH]c3c2)cc1 (stereo not drawn),x,x,x,1,-2,x,x
CCCCn1c(-c2ccccc2)nc2c(=O)n(C)c(=O)[nH]c21,5,78*,-1,-1,-1,-10,5
COc1ccc(NC(=O)CC2(CC(=O)O)CCCC2)cn1,6,-6,1,2,-2,-5,x
O=C(Nc1ccc(-c2cn3ccsc3n2)cc1)C1CC1,8,-51,0,i,1,-3,x
Cc1ccc(CNC(=O)C(Cc2ccccc2)NS(=O)(=O)c2cccs2)cc1 (stereo not drawn),-8,-36,-1,i,16*,-1,x
CC(=O)c1c(C)[nH]c(C(=O)CSc2nnc(N)s2)c1C,6,55*,0,i,0,1,1
Cc1ccc(-c2nc(-c3ccccn3)no2)cc1Cl,-10,72*,0,0,-3,78,64*
